We go through 18 compounds from PubChem BioAssay.

A short description of assay [1]: antimalarial activity against Dd2 strain (AID 2302;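 active means growth inhibition above 50% at the single 2 µM test dose, taken to imply half-maximal potency below 2 µM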;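 further: 0% = DMSO untreated growth and 100% = chloroquine plus artemisinin killed control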). The note with it: P. falciparum Dd2 in RBCs, LDH growth readout, 72 h; at 2 µM; stronger effect = higher value.
Assay [2] is described as follows: HepG2 cytotoxicity, primary screen, cytotoxicity control for P. falciparum antimalarial project, cell-based, ATP luminescence (AID 2303;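 active means inhibition above 50%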;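 further: 0% = DMSO wells and 100% = digitonin-killed cells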). The note with it: HepG2 viability, 24-48 h, at 10 µM, stronger effect = higher value.
The target in assay [3] is L-lactate dehydrogenase (Plasmodium falciparum (isolate CDC / Honduras)) (UniProt Q27743). Description: PfLDH activity inhibition – cell lysate, 3D7 strain, counter-screen for P. falciparum growth inhibition project (AID 2304).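 Further: 0% = vehicle and 100% = reference inhibitor.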 As to conditions: P. falciparum 3D7 crude extract, LDH APAD/NBT absorbance; at 2 µM; stronger effect = higher value. On the technique in general: Counterscreens check selectivity or assay interference.

Assay [4] can be described thus: inhibition of 3D7 malaria parasite growth – strain 3D7 (AID 2306).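 Further: 0% = DMSO wells and 100% = chloroquine plus artemisinin control wells.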 The note with it: P. falciparum 3D7 erythrocytic growth, LDH absorbance, 72 h; at 2 µM; stronger effect = higher value.
Assay [5] deals with Calcium-dependent protein kinase 1 (Plasmodium falciparum (isolate 3D7)) (UniProt P62344). Nature of the assay: PfCDPK1 kinase inhibitors, biochemical, TCAMS library (AID 1159585; cut-off not given, nearly all actives have IC50 up to about 0.98 µM;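 further: inhibitors leave more ATP so luminescence rises with inhibition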). The note with it: recombinant PfCDPK1, Kinase-Glo ATP depletion luminescence.
For assay [6], the target named is Plasmodium falciparum protein kinase 6 (PK6, PF3D7_1337100) (UniProt Q8IDW1). Nature of the assay: PfPK6 kinase inhibitors, biochemical, TCAMS library (AID 1159586). As to conditions: recombinant PfPK6, Kinase-Glo ATP depletion luminescence.
Assay [7] concerns the target Protein kinase 7 (PK7), Plasmodium falciparum 3D7 (PF3D7_0213400) (UniProt Q7YTF7). Description: inhibition of Plasmodium PK7 catalytic activity – biochemical, TCAMS antimalarial set, Kinase-Glo luminescence (AID 1159587). As to conditions: recombinant PfPK7, Kinase-Glo ATP depletion luminescence. Background: In Kinase-Glo more light means more ATP remaining.
Assay [8] addresses Calcium-dependent protein kinase 4 (Plasmodium falciparum (isolate 3D7)) (UniProt Q8IBS5). Description: PfCDPK4 kinase inhibitors, biochemical, TCAMS library (AID 1159588; cut-off not given, nearly all actives have IC50 up to about 0.91 µM). The note with it: recombinant PfCDPK4, Kinase-Glo ATP depletion luminescence.

Each structure is given as a SMILES string. Where “and” joins values, the source holds several entries; their conditions need not be identical. Equal entries are not always repeated. For part of these data: Measured potencies and affinities stand elsewhere. A structure can be active in one record and inactive in another. Calls of active or inactive are those of the source. Unless noted, how the calls were made is not given here.

For orientation: inhibition means the change of the read-out against control, counted positive when it falls.

L-lactate dehydrogenase (Plasmodium falciparum (isolate CDC / Honduras)), sequence (Q27743 whole entry, looked up): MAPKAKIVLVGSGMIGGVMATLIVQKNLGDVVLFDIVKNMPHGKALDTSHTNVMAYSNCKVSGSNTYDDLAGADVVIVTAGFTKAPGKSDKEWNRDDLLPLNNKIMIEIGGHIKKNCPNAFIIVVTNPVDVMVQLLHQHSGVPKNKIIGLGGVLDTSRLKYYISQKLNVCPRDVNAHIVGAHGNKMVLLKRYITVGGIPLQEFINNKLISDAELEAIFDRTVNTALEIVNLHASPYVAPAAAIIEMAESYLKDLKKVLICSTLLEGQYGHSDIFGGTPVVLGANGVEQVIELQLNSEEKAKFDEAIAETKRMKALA
Protein kinase 7 (PK7), Plasmodium falciparum 3D7 (PF3D7_0213400), sequence (Q7YTF7 1-343): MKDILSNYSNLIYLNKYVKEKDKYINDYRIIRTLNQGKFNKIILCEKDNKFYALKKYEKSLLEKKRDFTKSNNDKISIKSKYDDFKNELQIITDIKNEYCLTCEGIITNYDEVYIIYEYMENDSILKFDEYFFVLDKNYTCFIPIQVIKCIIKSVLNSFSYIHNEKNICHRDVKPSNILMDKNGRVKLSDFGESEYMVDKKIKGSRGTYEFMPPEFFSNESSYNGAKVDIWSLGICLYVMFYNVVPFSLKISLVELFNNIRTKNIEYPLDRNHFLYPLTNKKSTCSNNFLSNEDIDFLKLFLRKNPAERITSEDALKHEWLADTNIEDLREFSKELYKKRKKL
Plasmodium falciparum protein kinase 6 (PK6, PF3D7_1337100), sequence (Q8IDW1 1-305): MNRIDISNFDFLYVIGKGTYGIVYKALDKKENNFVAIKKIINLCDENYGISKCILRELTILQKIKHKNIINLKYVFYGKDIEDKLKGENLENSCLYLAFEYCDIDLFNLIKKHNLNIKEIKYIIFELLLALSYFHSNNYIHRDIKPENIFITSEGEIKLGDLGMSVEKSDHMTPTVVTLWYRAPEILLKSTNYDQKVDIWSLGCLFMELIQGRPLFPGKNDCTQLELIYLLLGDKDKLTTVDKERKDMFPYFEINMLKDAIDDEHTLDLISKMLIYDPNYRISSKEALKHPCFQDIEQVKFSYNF
Calcium-dependent protein kinase 1 (Plasmodium falciparum (isolate 3D7)), sequence (P62344 whole entry, looked up): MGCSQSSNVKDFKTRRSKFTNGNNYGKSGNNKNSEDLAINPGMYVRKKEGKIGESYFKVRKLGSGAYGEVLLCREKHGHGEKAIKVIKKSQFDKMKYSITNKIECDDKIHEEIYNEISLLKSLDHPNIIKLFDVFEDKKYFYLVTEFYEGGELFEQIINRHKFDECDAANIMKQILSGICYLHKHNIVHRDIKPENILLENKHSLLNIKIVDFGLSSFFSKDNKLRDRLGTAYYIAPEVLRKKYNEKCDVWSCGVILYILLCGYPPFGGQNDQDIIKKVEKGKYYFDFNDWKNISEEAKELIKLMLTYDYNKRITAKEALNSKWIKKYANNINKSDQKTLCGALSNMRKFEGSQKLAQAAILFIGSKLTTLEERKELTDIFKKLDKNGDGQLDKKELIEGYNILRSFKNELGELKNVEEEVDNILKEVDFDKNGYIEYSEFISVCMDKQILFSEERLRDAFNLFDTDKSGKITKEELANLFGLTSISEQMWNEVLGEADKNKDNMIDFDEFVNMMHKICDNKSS
Calcium-dependent protein kinase 4 (Plasmodium falciparum (isolate 3D7)), sequence (Q8IBS5 whole entry, looked up): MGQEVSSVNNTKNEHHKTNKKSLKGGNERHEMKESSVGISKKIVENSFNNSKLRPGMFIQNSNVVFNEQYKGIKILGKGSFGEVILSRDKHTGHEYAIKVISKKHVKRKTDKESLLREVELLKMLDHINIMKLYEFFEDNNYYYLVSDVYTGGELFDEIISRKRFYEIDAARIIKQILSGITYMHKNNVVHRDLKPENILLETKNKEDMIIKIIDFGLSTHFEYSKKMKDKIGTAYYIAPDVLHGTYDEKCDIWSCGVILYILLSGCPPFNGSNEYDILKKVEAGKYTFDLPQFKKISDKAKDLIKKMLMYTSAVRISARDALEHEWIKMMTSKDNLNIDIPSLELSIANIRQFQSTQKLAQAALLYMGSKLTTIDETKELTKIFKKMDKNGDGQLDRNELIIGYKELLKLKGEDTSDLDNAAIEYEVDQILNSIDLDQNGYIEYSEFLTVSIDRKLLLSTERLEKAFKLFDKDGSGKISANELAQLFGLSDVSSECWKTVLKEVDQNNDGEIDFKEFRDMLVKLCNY

`O=C(/C=C/c1cc(C(F)(F)F)ccc1F)N1CCC(CN2CCC(c3c[nH]c4ccccc34)CC2)CC1`: the growth inhibition in assay [1] was 14% (inactive); in assay [4], 96% (active). Besides, the results for the inhibition in assay [2] and in assay [3] were 22% (inactive) and -1% (inactive), respectively. Further, the outcome in assay [5], in assay [6], in assay [7] and in assay [8] was inactive.

In the case of `CC(C)CNCc1cccc(-c2ccc(CN(C(=O)Nc3ccccc3)C3CCN(Cc4ccccc4)CC3)cc2)c1`, the growth inhibition in assay [1] was 61% (active); in assay [4], 101% (active). Also, the values for the inhibition in assay [2] and in assay [3] were 41% (inactive) and -2% (inactive), respectively. In addition, the result in assay [5], in assay [6], in assay [7] and in assay [8] was inactive.

As to `COc1ccc(O)c(CN2CCN(c3cc(C)ccc3C)CC2)c1`, the figures for the growth inhibition in assay [1] and in assay [4] were 86% (active) and 90% (active), respectively. The results for the inhibition in assay [2] and in assay [3] were 7% (inactive) and 2% (inactive), respectively. For the same compound, the outcome in assay [5], in assay [6], in assay [7] and in assay [8] was inactive.

As for `COCCNCc1ccc(-c2ccc(CN(C(=O)NC3CCCCC3)C3CCN(Cc4ccccc4)CC3)cc2)cc1`, the results for the growth inhibition in assay [1] and in assay [4] were 84% (active) and 94% (active), respectively. Further, the inhibition is 29% (inactive) in assay [2] and -1% (inactive) in assay [3]. The outcome in assay [5], in assay [6], in assay [7] and in assay [8] was inactive.

With `O=C(/C=C/c1c(Cl)cccc1Cl)NC1CCC(CN2CCC(c3c[nH]c4ccccc34)CC2)CC1` (centres undefined), the growth inhibition in assay [1] is 42% (inactive) and 21% (inactive); in assay [4] it was 93% (active) and 100% (active). Further, the inhibition in assay [2] is 54% (active) and 39% (inactive); in assay [3], -4% (inactive) and 4% (inactive). For the same compound, the outcome in assay [5], in assay [6], in assay [7] and in assay [8] was inactive.

On to `Cc1[nH]c2ccccc2c1C1CCN(CC2CCC(NC(=O)/C=C/c3ccc(Cl)c(Cl)c3)CC2)CC1` (centres undefined), for which the growth inhibition is 93% (active) in assay [1] and 101% (active) in assay [4]. Besides, the results for the inhibition in assay [2] and in assay [3] were 15% (inactive) and 1% (inactive), respectively. Besides, the result in assay [5], in assay [6], in assay [7] and in assay [8] was inactive.

Consider `COc1ccccc1CC(C)NCC(O)c1cccc(Cl)c1` (centres undefined), for which the growth inhibition in assay [1] was 98% (active); in assay [4], 97% (active). Also, the inhibition was 13% (inactive) in assay [2] and -6% (inactive) in assay [3]. For the same compound, the result in assay [5], in assay [6], in assay [7] and in assay [8] was inactive.

Take `CC[C@H]1CN2CCc3cc(OC)c(OC)cc3[C@@H]2C[C@@H]1C[C@H]1NCCc2c1cc(OC)c(OC)c2Br`: the growth inhibition is 97% (active) in assay [1] and 99% (active) in assay [4]. The inhibition in assay [2] was 45% (inactive); in assay [3], -1% (inactive). For the same compound, the outcome in assay [5], in assay [6], in assay [7] and in assay [8] was inactive.

For `COC(C(=O)OCCC1CCCN1C)(c1ccccc1)c1ccccc1` (centres undefined), the growth inhibition in assay [1] is 9% (inactive); in assay [4] it was 98% (active). The inhibition is 6% (inactive) in assay [2] and 2% (inactive) in assay [3]. In addition, the result in assay [5], in assay [6], in assay [7] and in assay [8] was inactive.

On to `Fc1ccc2[nH]cc(CCN3CCC(CNCc4ccccc4)CC3)c2c1`, for which the growth inhibition in assay [1] is 94% (active); in assay [4], 100% (active). Also, the results for the inhibition in assay [2] and in assay [3] were 67% (active) and 4% (inactive), respectively. For the same compound, the outcome in assay [5], in assay [6], in assay [7] and in assay [8] was inactive.

Regarding `CCCCC/C=C/C(=O)NC1CCC(CN2CCC(c3c[nH]c4ccccc34)CC2)CC1` (centres undefined), the growth inhibition in assay [1] was 11% (inactive); in assay [4] it was 87% (active). Besides, the inhibition in assay [2] is 19% (inactive); in assay [3], -1% (inactive). For the same compound, the result in assay [5], in assay [6], in assay [7] and in assay [8] was inactive.

As for `CC[C@H]1CN2CC[C@H]1C[C@H]2[C@H](O)c1cc(-c2ccc(OC(F)(F)F)cc2)nc2ccc(OC)cc12`, the growth inhibition in assay [1] was 99% (active); in assay [4] it was 98% (active). For the same compound, the inhibition in assay [2] is 24% (inactive); in assay [3], 0% (inactive). Besides, the outcome in assay [5], in assay [6], in assay [7] and in assay [8] was inactive.

Consider `CC1=C(C(=O)NC2CCC(CN3CCC(c4c[nH]c5ccccc45)CC3)CC2)Cc2ccccc21` (centres undefined), for which the growth inhibition in assay [1] was 24% (inactive) and 15% (inactive); in assay [4], 97% (active) and 99% (active). The inhibition in assay [2] is 41% (inactive) and 37% (inactive); in assay [3], 6% (inactive) and 7% (inactive). Moreover, the result in assay [5], in assay [6], in assay [7] and in assay [8] was inactive.

`O=C(/C=C/c1ccc(Cl)c(Cl)c1)N1CCC(CN2CCC(c3c[nH]c4ccc(NS(=O)(=O)c5cccs5)cc34)CC2)CC1`: the growth inhibition in assay [1] and in assay [4] was 100% (active) throughout. The inhibition is 17% (inactive) in assay [2] and -7% (inactive) in assay [3]. Also, the outcome in assay [5], in assay [6], in assay [7] and in assay [8] was inactive.

As for `CC[C@H]1CN2CC[C@H]1C[C@H]2[C@H](O)c1cc(-c2ccccc2C(F)(F)F)nc2ccc(OC)cc12`, the growth inhibition in assay [1] was 99% (active); in assay [4], 98% (active). For the same compound, the inhibition in assay [2] is -4% (inactive); in assay [3] it was -5% (inactive). Besides, the result in assay [5], in assay [6], in assay [7] and in assay [8] was inactive.

In the case of `CCCc1c(C(=O)NC2CCC(CN3CCC(c4c[nH]c5ccccc45)CC3)CC2)cnn1-c1ccccc1` (centres undefined), the figures for the growth inhibition in assay [1] and in assay [4] were 7% (inactive) and 92% (active), respectively. The inhibition in assay [2] was 33% (inactive); in assay [3] it was -1% (inactive). For the same compound, the outcome in assay [5], in assay [6], in assay [7] and in assay [8] was inactive.

Take `C/C=C1\CN2CC[C@H]1C[C@H]2[C@H](O)c1ccnc2ccc(OC)cc12`: the growth inhibition was 45% (inactive) and 61% (active) in assay [1]; 102% (active) and 99% (active) in assay [4]. The inhibition in assay [2] is -12% (inactive) and -9% (inactive); in assay [3], 4% (inactive) and -10% (inactive). Besides, the result in assay [5], in assay [6], in assay [7] and in assay [8] was inactive.

`CC[C@H]1CN2CC[C@@H]1C[C@H]2[C@H](O)c1cc(N2CCC(O)CC2)nc2ccc(OC)cc12`: the growth inhibition in assay [1] is 92% (active); in assay [4] it was 99% (active). For the same compound, the inhibition was 15% (inactive) in assay [2] and 3% (inactive) in assay [3]. For the same compound, the outcome in assay [5], in assay [6], in assay [7] and in assay [8] was inactive.
